Several values for one entry are separate records, joined by “and”; a condition that tells them apart may be missing. Identical values can stand only once. Records with an inconclusive call do not appear. Unmarked numbers belong to inactive results. Activity calls are given as the source filed them. Calls follow the shape of the dose curve; as a rule, active = well fitted cell-killing curve with a large enough effect; inconclusive = small, poorly fitted or top-dose-only effect, or effect the other way; inactive = no such curve, though single readings can be large or run the other way.
Potency is read from the fitted curve at half-maximal effect.

The nature of this assay: Viability qHTS for spleen associated tyrosine kinase inhibitor (SYKi) drug resistant MV4-11 cells (AID 1963824). Also: nearly all actives have a fitted effect of over 35% in size. As to conditions: SYKi-resistant MV4-11 viability, CellTiter-Glo, 72 h; series mostly up to 45 µM; viability, % of control: at the top concentration. An outline of the steps:
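CellTiter-Glo luminescence, read 10 min after reagent addition, reports viability after a 72 hr compound exposure. Cells are an MV4-11 line made resistant to SYK inhibition, seeded at 500 per well onto compound-containing plates.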
In the case of `CN1CCN(c2nc(C3=C(c4c[nH]c5ccccc45)C(=O)NC3=O)c3ccccc3n2)CC1`, the Potency is 461 nM (active) and 2.35 µM (active).

As to `CC(=O)O[C@@H]1C[C@@H](OC(C)=O)C(C)(C)/C=C/[C@H](C)[C@H](OC(C)=O)[C@@]2(O)C[C@H](C)[C@H](OC(=O)c3ccccc3)[C@@H]2/C=C/1C`, the Potency was 2.73 µM (active).

For the compound `CC(C)CC(=O)O[C@@H]1OC=C(CO[C@@H]2O[C@H](CO[C@@H]3O[C@H](CO)[C@@H](O)[C@H](O)[C@H]3O)[C@@H](O)[C@H](O)[C@H]2O)[C@H]2C[C@H](O)[C@@H](CO)[C@@H]12`, the “viability, % of control” value is 102% [at 17.3 µM].

For `Cn1cc(C2=C(c3coc4ccccc34)C(=O)NC2=O)c2cc(Br)ccc21`, the Potency was 7.31 µM (active).

With `Nc1nc2c(nc(Br)n2[C@@H]2O[C@@H]3COP(=O)(O)O[C@H]3[C@H]2O)c(=O)[nH]1`, the “viability, % of control” value was 92.1%.

As for `C=C[C@H]1[C@H](O[C@@H]2O[C@H](CO)[C@@H](O)[C@H](O)[C@H]2O)OC=C2C(=O)N3Cc4c([nH]c5ccccc5c4=O)[C@@H]3C[C@H]21`, the “viability, % of control” value is 91.2% [at 17.3 µM].

`CCCc1[nH]nc2c1C(c1cc(Cl)cc(Cl)c1O)C(C#N)=C(N)O2` (stereo unspecified): the Potency was 16.4 µM (active).

For `CC1=C(C)C(=O)OC(C(C)C2CCC3C4CC=C5CC(OC6OC(COC7OC(CO)C(O)C(O)C7O)C(O)C(O)C6O)CC(O)C5(C)C4CCC23C)C1` (stereo unspecified), the “viability, % of control” value was 65.7% [at 17.3 µM].

With `COc1cc(C(=O)OCCCN2CCCN(CCCOC(=O)c3cc(OC)c(OC)c(OC)c3)CC2)cc(OC)c1OC`, the Potency was 21.1 µM (active).

Regarding `CC(=C\C(C)O)/C=C(\C)C(=O)CC1CC(CC(N)=O)CC(=O)O1` (stereo unspecified), the “viability, % of control” value was 85%.

Take `c1ccc(Cc2ncc3c(n2)CCNCC3)cc1`: the “viability, % of control” value was 95.6%.

In the case of `OC[C@H]1O[C@@H](Oc2cc(O)c3c(c2)O[C@@H](c2ccc(O)cc2)[C@H](O)C3)[C@H](O)[C@@H](O)[C@@H]1O`, the “viability, % of control” value was 82.8% [at 17.3 µM].

Turning to `NCc1ccc(Nc2ncc(F)c(Nc3ccccc3)n2)cc1`, the Potency is 1.46 µM (active).

Take `C=C1[C@@H]2CC[C@@]3(C)[C@H](c4ccoc4)OC(=O)C[C@]13O[C@H]1CC(=O)C(C)(C)[C@H](CC(=O)OC)[C@]12C`: the “viability, % of control” value was 73.6% [at 17.3 µM].

Turning to `CNc1nc(Cc2ccccc2)nc2c1CCNC[C@@H]2C`, the Potency is 11.6 µM (active).

Regarding `C=C[C@H]1C(O[C@@H]2O[C@H](CO)[C@@H](O)[C@H](O)[C@H]2O)OC=C2C(=O)N3CCc4c([nH]c5ccccc45)C3CC21` (stereo partly specified), the “viability, % of control” value is 80.8% [at 17.3 µM].

For the origin of these results see PubChem BioAssay (NCATS).
